Data reported in PubChem BioAssay.

Assay: probe aNOTCH2 binding on compound microarray – biochemical, small-molecule microarray, 635/667 nm fluorescence, primary screen (AID 1121);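 further: score merges feature fluorescence read at 667 nm with its signal to noise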
Details: higher = more signal

| SMILES | composite z-score |
| --- | --- |
| COCCOC(=O)N1C(=O)[C@@]2(c3cc(C#CC4(O)CCCCCC4)ccc31)[C@H](c1ccc(OCCO)cc1)N1[C@H](c3ccccc3)[C@H](c3ccccc3)OC(=O)[C@H]1[C@@H]2C(=O)N1CCN(c2ncccn2)CC1 | -0.146 |
| COc1ccc(C#Cc2ccc3c(c2)[C@]2(C(=O)N3)[C@H](C(=O)Nc3nc4ccccc4s3)[C@H]3C(=O)O[C@H](c4ccccc4)[C@H](c4ccccc4)N3[C@@H]2c2ccc(O)cc2)cc1 | 0.158 |
| OCCCC1=CC(c2cccs2)N(Cc2cc3c(cc2Br)OCO3)CC1 (centres undefined) | -0.147 |
| CCN(CC)c1ccc(N2CC=CC34O[C@@H]5C=CCCOC(=O)C5[C@H]3C(=O)N(CCCCCCO)[C@@H]4C2=O)cc1 (some centres undefined) | -0.203 |
| CCCCCN1CC=CC23O[C@@H]4/C=C\CCC(C)OC(=O)C4[C@H]2C(=O)N(C(C)CO)[C@@H]3C1=O (some centres undefined) | -0.14 |
| CC(C)OC(=O)C=C1C[C@@H](c2ccccn2)O[C@@H](c2ccccn2)O1 | -0.12 |
| C=CCOC(=O)[C@H]1[C@@H]2C(=O)O[C@@H](c3ccccc3)[C@@H](c3ccccc3)N2[C@@H](c2ccc(OCCOC(=O)[C@@H]3C[C@@H]4C(=O)N[C@@H](CCCCNC(C)=O)C(=O)N4[C@@H]3c3ccc(O)cc3)cc2)[C@]12C(=O)Nc1ccccc12 | -0.0291 |
| Cc1nc2cc(Br)ccc2c(=O)o1 | -0.124 |
| C=CCOC(=O)[C@H]1[C@@H]2C(=O)O[C@@H](c3ccccc3)[C@@H](c3ccccc3)N2[C@@H](c2ccc(OCCOC(=O)[C@H]3C[C@H]4C(=O)N[C@@H](CCCCNC(C)=O)C(=O)N4[C@H]3c3ccc(O)cc3)cc2)[C@]12C(=O)Nc1ccc(I)cc12 | -0.147 |
| C=C[C@@H](COC(=O)OC(C)(C)C)N(Cc1ccc(OC)cc1)S(=O)(=O)c1ccc(Br)cc1 | -0.154 |
| COc1ccc([Si](C)(C)[C@H]2[C@H](CCO)O[C@@]3(C(=O)N(Cc4ccc(N(C=O)c5ccccc5)cc4)c4ccccc43)[C@@H]2C)cc1 | -0.164 |
| COCCOC(=O)N1C(=O)[C@@]2(c3cc(C#Cc4ccc(OC)cc4)ccc31)[C@H](c1ccc(OCCO)cc1)N1[C@H](c3ccccc3)[C@H](c3ccccc3)OC(=O)[C@H]1[C@@H]2C(=O)N1CCN(c2ncccn2)CC1 | -0.102 |
| COc1ccc(C#Cc2ccc3c(c2)[C@]2(C(=O)N3)[C@H](c3ccccc3OCCO)N3[C@H](c4ccccc4)[C@H](c4ccccc4)OC(=O)[C@H]3[C@@H]2C(=O)Nc2nc3ccccc3s2)cc1 | 0.0559 |
| CCCC[C@@H]1C[C@H]1[C@@H](NC(=O)C(C)(C)C)c1ccc(C(F)(F)F)cc1 | -0.0986 |
| COC(=O)C(CC#Cc1ccc2c(c1)[C@]1(C(=O)N2)[C@H](c2ccc(OCCO)cc2)N2[C@H](c3ccccc3)[C@H](c3ccccc3)OC(=O)[C@H]2[C@@H]1C(=O)Nc1nc2ccccc2s1)C(=O)OC | -0.183 |
| COc1ccc(CCNC(=O)[C@@]2(Sc3ccc(C)cc3)CC(=O)N(C(C)C)[C@@H]2c2ccc(CO)cc2I)cc1 | 0.0118 |
| COC(=O)[C@@]1(Cc2ccc(F)cc2)[C@H]2c3cc(C(=O)N4CCCC4)n(Cc4ccc(S(C)(=O)=O)cc4)c3C[C@H]2CN1C(=O)c1ccccc1 | 0.365 |
| O=C1c2ccccc2[C@](Cc2ccccc2I)(C(=O)NCCN2CCOCC2)[C@H](c2ccc(CO)cc2)N1C1CCCCC1 | -0.052 |
| COC(=O)[C@@]1(CCS(=O)(=O)c2ccccc2)N=C(c2ccc(OCCCO)cc2)O[C@H]1c1ccccc1CN=[N+]=[N-] | 0.0657 |
| COCCOC(=O)N1C(=O)[C@@]2(c3cc(C#CCNC(N)=O)ccc31)[C@H](C(=O)Nc1nc3ccccc3s1)[C@H]1C(=O)O[C@H](c3ccccc3)[C@H](c3ccccc3)N1[C@@H]2c1ccc(OCCO)cc1 | 0.0949 |
| CC(C)NC(=O)[C@@H]1c2ccccc2C(=O)N(C2Cc3ccccc3C2)[C@H]1c1ccc(CO)cc1 | -0.117 |
| CC(C)=CCCC(C)=CC(O)C1C=CC2C(=O)N(C)C(=O)C2N1Nc1ccccc1 (centres undefined) | -0.011 |
| [N-]=[N+]=NCc1ccccc1C[C@]1(C(=O)N2CCCCC2)N=C(c2ccc(OCCCO)cc2)O[C@H]1c1ccccc1N=[N+]=[N-] | 0.0097 |
| CCOC(=O)C[C@H]1[C@H](OC(=O)c2ccc(C(=O)c3ccccc3)cc2)[C@@H](NC(=O)CC(C)C)c2cc(OCCCO)ccc2N1C(=O)c1ccc2ccccc2n1 | -0.114 |
